Source: PubChem
LGR2 inh: Drosophila LGR2 receptor signaling inhibition; HEK293 LGR2, CRE-luciferase, bursicon-stimulated, 4 h; inhibition, % at 9.99 µM; 380,000 compounds, 0.35% hits; AID 720647;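 active = drop in luminescence signal, shown as inhibition above about 50% in the replicate tests, limit read from the data, passing the limit was not always enough; inconclusive = probably only some replicates passing the limit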;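 also: agonist challenge used bursicon conditioned medium at about half maximal strength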
PAX8 reporter: PAX8 transcriptional activity inhibition; 360,000 compounds, 1.2% hits; inhibition, % at 12.6 µM; RMG-I TPO-luciferase reporter, SteadyGlo, 24 h; AID 652154;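 active = mean replicate inhibition at least 60% with every replicate also reaching 60%; inconclusive = only one of the two criteria is met; inactive = mean below 60% and not all replicates reaching 60%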;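 also: luciferase light reporting Pax8 driven TPO promoter activity; plate controls were median of neutral control wells for no effect and mitoxantrone controls for full effect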
Ecoli rRNA inh: inhibitors of bacterial rRNA selective over humanized ribosomes; E. coli WT GFP vs humanized-ribosome RFP mutants, fluorescence, 24 h; hits give low values; DMSO median 0, no signal -100; GFP signal change (wild-type ribosome), % (test concentration not listed); 350,000 compounds, 1.6% hits;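 active = significant combined selectivity score with lowered wild-type GFP, culture density cut under 30%, mutant RFP and density less affected; inactive = any of these conditions unmet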
PGC1a acetyl inh: modulators of PGC1a acetylation; U2OS PGC1a acetylation, AlphaScreen anti-acetyl-lysine; with virally co-expressed GCN5 acetyltransferase; inhibition, % at 15.6 µM; 350,000 compounds, 0.17% hits; AID 651687;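 active = every replicate shows inhibition of at least 40%; inconclusive = mean inhibition at least 40% but some replicate below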;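 also: 0% = neutral control wells and 100% = positive control wells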
EWS-Fli block: inhibitors of EWS/Fli oncoprotein transcriptional activity; 350,000 compounds, 0.67% hits; A673 NR0B1-luciferase reporter, viability-normalised; inhibition, % at 12.6 µM;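 active = mean inhibition of at least 50% after viability correction, with every replicate also passing that limit; inconclusive = mean reaches 50% but only one of two replicates passes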;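 also: firefly luciferase signal divided by Alamar Blue viability fluorescence both relative to DMSO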
SIRT5 inh: blocks human SIRT5 desuccinylation of peptide. 330,000 compounds, 1.1% hits. Q9NXA8. Purified SirT5, succinyl-peptide AMC, trypsin-coupled fluorescence. inhibition, % at 15 µM; in the data active = inhibition above about 15%; inconclusive = no clear call, values can overlap the other calls
Target sequence (Q9NXA8 whole entry, looked up): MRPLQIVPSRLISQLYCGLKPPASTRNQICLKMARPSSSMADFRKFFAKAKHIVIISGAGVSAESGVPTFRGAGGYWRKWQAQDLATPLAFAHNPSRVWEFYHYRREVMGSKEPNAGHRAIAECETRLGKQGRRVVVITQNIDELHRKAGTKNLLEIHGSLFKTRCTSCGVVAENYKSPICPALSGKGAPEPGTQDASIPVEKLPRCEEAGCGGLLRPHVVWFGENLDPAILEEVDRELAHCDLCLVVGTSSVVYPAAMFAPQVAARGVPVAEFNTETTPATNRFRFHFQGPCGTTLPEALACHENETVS
* marks the source's active call; other numbers are inactive results; ? = inconclusive; / = no result shown; ! = a repeat was not active. Rows were chosen to be rich in hits. Some 3.4% of all compounds tested hit in one or more screens of this group.

SMILES	LGR2 inh	PAX8 reporter	Ecoli rRNA inh	PGC1a acetyl inh	EWS-Fli block	SIRT5 inh
C[C@H]1CN([C@@H](C)CO)C(=O)c2ccccc2-c2ccccc2CO[C@H]1CN(C)S(=O)(=O)c1ccc(C(F)(F)F)cc1	19	102*	-1	-4	10	10
CS(=O)(=O)NCCSCc1ccc(Cl)cc1	/	/	/	5	/	/
C=CCn1c(SCC(=O)O)nc2sc(CC)cc2c1=O	24	2	3	1	2	2
CC(C)NC(=O)Nc1ccc2c(c1)C(=O)N([C@H](C)CO)C[C@H](C)[C@H](CN(C)S(=O)(=O)c1ccccc1)O2	3	-5	-2	-6	-1	-2
CO[C@H]1CN(C)C(=O)c2cc(NC(=O)NC3CCCCC3)ccc2OC[C@H](C)N(CC2CC2)C[C@@H]1C	-18	/	4	15	-2	6
COc1cccc(C(C)NC(=S)NCc2ccc(Cl)cc2)c1 (centres undefined)	24	16	-24*	/	-14	/
CC(C)CC(=O)/C=C/n1c(=S)oc2ccccc21	-28	-10	10	6	/	/
COCCN(C[C@@H]1[C@@H](c2ccccc2)[C@H](CO)N1C(C)=O)C(=O)c1cccnc1	14	-6	6	7	-7	16*
O=C(NCc1ccccc1)c1csc(-c2cccnc2)n1	2	-33	-37*	/	-15	3
CCC(=O)N1CC2(C1)CN(Cc1ccccc1Cl)[C@H](CO)c1c2c2ccc(OC)cc2n1C	-2	/	-2	2	-7	/
COc1ccc(C(=O)/C=C2/C(=O)Nc3ccccc32)cc1OC	18	39	12	-16	38	-1
C[C@@H]1CCCCO[C@H](CN(C)CC2CC2)[C@@H](C)CN([C@H](C)CO)C(=O)c2cc(NC(=O)CCC(F)(F)F)ccc2O1	-4	-1	0	4	/	0
CC(C)CC#Cc1ccc2c(c1)O[C@@H](CN(C)C(=O)Nc1ccccc1F)[C@H](C)CN([C@@H](C)CO)S2(=O)=O	-23	/	-1	-5	38	7
Cc1ccc(S(=O)(=O)Nc2ccc3c(c2)C(=O)N([C@@H](C)CO)C[C@@H](C)[C@H](CN(C)CC2CCCCC2)OCCCC[C@H](C)O3)cc1	9	10	-4	-4	-1	-1
C[C@H](CO)N1C[C@H](C)[C@@H](CN(C)C(=O)c2cccc(F)c2)Oc2cc(-c3cccc(F)c3)ccc2S1(=O)=O	32	/	-10	0	37	5
O=c1[nH]c2ccccc2cc1CN(Cc1cccnc1)S(=O)(=O)c1ccc(Cl)cc1	17	21	-45*	/	-1	0
CN1C(=O)c2cc(NC(=O)c3cccc(Cl)c3)ccc2OC[C@H]2O[C@@H](CC(=O)NC3CCCCC3)CC[C@@H]21	0	/	3	6	1	0
C#CC[N+](C)(C)CCCCCCCCCCCC	/	87*	/	/	-2	-2
CC(C)(C)C(=O)O/N=C(\N)c1ccc([N+](=O)[O-])s1	-14	-12	10	-11	-4	-1
CCc1ccc(NS(=O)(=O)c2ccc3[nH]cc(C(=O)N(C)Cc4ccco4)c(=O)c3c2)cc1	9	/	-25*	-8	14	-7
C=CCSc1nnc(NC(=O)c2cn(CC)c3nc(C)ccc3c2=O)s1	-10	-14	-29	3	-3	20*
C[C@H](CO)N1C[C@H](C)[C@H](CN(C)C(=O)Nc2ccccc2)Oc2ccc(NC(=O)Nc3cccc4ccccc34)cc2CC1=O	-3	11	-1	1	-3	0
CCOCCCNC(=O)c1ccc2c(c1)N=C(CC)c1cc(Br)ccc1S2	2	91*	-12	3	61*	17*
COCC(=O)N1C[C@H](C)[C@@H](OC)CN(C)C(=O)c2cc(NC(=O)Nc3cccc(F)c3)ccc2OC[C@H]1C	-4	-10	-1	-3	6	-7
COc1ccc(-n2c(CN3CCN(Cc4ccccc4)CC3)nc3ccc([N+](=O)[O-])cc3c2=O)c(OC)c1	-3	4	6	9	13	35*
SMILES	LGR2 inh	PAX8 reporter	Ecoli rRNA inh	PGC1a acetyl inh	EWS-Fli block	SIRT5 inh
COc1ccc(N(CC(=O)Nc2ccc(C)c(C)c2)S(=O)(=O)c2c(C)noc2C)cc1	11	11	-8	15	/	0
O=C(COC(=O)/C=C/c1ccc(Cl)cc1)NC1CCCCCC1	-20	-1	/	1	-9	-3
Cc1cc(=O)[nH]c(N/N=C/c2c(C)nn(-c3ccccc3)c2Cl)n1	-23	-7	4	6	-17	16*
C[C@@H]1CN([C@@H](C)CO)C(=O)Cc2cc(NC(=O)Nc3ccc(C(F)(F)F)cc3)ccc2O[C@@H]1CN(C)S(=O)(=O)c1ccccc1	2	-4	8	-7	-11	11
COc1cccc(OC)c1NC(=O)C1CCCN1C(=O)NCc1ccccc1 (centres undefined)	/	-1	/	97*	/	/
CCc1nc2ccc(C(=O)N3CCN(c4ccc([N+](=O)[O-])cc4)CC3)cc2nc1CC	-19	37	-23*	/	/	1
O=[N+]([O-])c1ccc(N/N=C/c2cccc(O)c2)cc1	-125	-102	-53	/	-128	0
CC(=O)Nc1ccc2c(c1)C(=O)N(C)C[C@H](C)[C@@H](CN(C)C(C)=O)O2	/	/	0	/	/	/
O=C(Nc1ccc(F)cc1)N1CC(=O)N2[C@H](CO)[C@H](c3ccc(C#Cc4ccc(F)cc4)cc3)[C@@H]2C1	2	9	-10	-8	9	1
Cc1ccc(/C=N/NC(=O)c2ccncc2)o1	1	84*	13	-3	9	/
CCN(CC)S(=O)(=O)c1ccc(NC(=O)C2CCCN(C(=O)c3ccc(Cl)cc3)C2)cc1 (centres undefined)	7	56	-23*	/	12	-4
CO[C@H]1CN(C)C(=O)c2cc(NC(=O)CC(F)(F)F)ccc2OC[C@@H](C)N(C(=O)C2CCCCC2)C[C@@H]1C	0	-5	2	-3	0	28*
CC(C)NC(=O)N(C)C[C@@H]1OCCCC[C@@H](C)Oc2ccc(NC(=O)Nc3ccc(C(F)(F)F)cc3)cc2C(=O)N([C@@H](C)CO)C[C@H]1C	4	49	2	9	-5	11
O=[N+]([O-])c1cccc(C=NNc2ccc3ccccc3n2)c1O	81*	-94	-15	/	28	0
COc1ccc(OC)c(CCNC(=O)c2ccc(CS(=O)Cc3ccc(Cl)cc3)o2)c1 (centres undefined)	-15	10	-28*	-2	/	0
COc1ccccc1NCC(O)COc1ccc(C(C)(C)C)cc1 (centres undefined)	0	4	-39*	/	8	-3
N=c1c2c3c(sc2ncn1Nc1ccccc1)CCC3	-5	25	-17*	-9	-2	0
